Shown are actives, neighbours in structure and some others; about 6.5% of the full set was active somewhere.
MK inhibit: S. pneumoniae MK inhibitors, primary screen, biochemical, PK/LDH-coupled NADH absorbance; AID 555, 2006; mevalonate kinase [Streptococcus pneumoniae D39]; hit rate 0.48% among 65,000; inhibition, % at 10 µM; purified MK, PK/LDH-coupled NADH absorbance 340 nm;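 active means ranked among the strongest by inhibition in the single 10 µM screen, a fixed top-ranked set picked for dose follow-up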
Abs 340nm: compound light absorbance at 340 nm, profiling panel, artefact control, biochemical, MLSMR library, data from PS, PMK, MK assays; compound absorbance at 340 nm, fold over control; fold change at 10 µM; 65,000 tested, under 10 active; AID 708, 2007;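 active means at 10 µM dose, initial 340 nm absorbance at least 2 fold that of control wells; inactive means change under 2 fold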;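 further: initial absorbance extrapolated from kinetic A340 decline of NADH oxidation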
Spn DPM-DC inh: S. pneumoniae DPM-DC inhibitors, primary screen, biochemical, PK/LDH-coupled NADH fluorescence; calls only at 10 µM; hit rate 0.49% among 65,000; diphosphomevalonate decarboxylase (Streptococcus pneumoniae D39); purified DPM-DC;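 active means the 320 compounds with the highest percent inhibition in the single-dose primary screen, excluding strongly autofluorescent ones, cut at about 32% in these data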;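 further: kinetic rate of NADH fluorescence loss reporting ADP formed by the decarboxylase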
Fluor 339 460: intrinsic fluorescence of library compounds, ex339/em460 – biochemical, MLSMR library, data from DPM-DC assay, artefact control, profiling panel; compound autofluorescence, ex339/em460 nm, NADH buffer; active compounds read high; 1 = no-compound wells, NADH background; fluorescence fold increase at 10 µM; hit rate 5.5% among 65,000; AID 709, 2007;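 active means at 10 µM, mean starting fluorescence two-fold or more over control wells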;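 further: signal is the first read of a kinetic run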
NADH enzymes: inhibitors of PK/LDH coupling enzymes, profiling panel, artefact control, biochemical, MLSMR library | coupled PK/LDH NADH assays, four targets | hit rate 0.02% among 65,000 | IC50, µM (top dose mostly 10 µM), without a hit: at the top dose inhibition | AID 774, 2007;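 active means single-dose screening hits from any of four coupled enzyme assays that gave an IC50 when retested across doses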;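 further: the DPM-DC format reads NADH fluorescence rather than 340 nm absorbance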
Spn PMK inh: S. pneumoniae PMK inhibitors, primary screen, biochemical, mevalonate pathway, pilot trial included; purified PMK, PK/LDH-coupled NADH absorbance 340 nm; hit rate 0.49% among 65,000; AID 539, 2006; inhibition, % at 10 µM; phosphomevalonate kinase (Streptococcus pneumoniae D39);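 active means top-ranked compounds by inhibition in the single 10 µM screen, taking a fixed number of the strongest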;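 further: 0% = full reaction with DMSO carrier and 100% = background rate without enzyme reaction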
The depositor's hits bear a star; i = inactive; nt = no result given; + = active, no number.

SMILES | MK inhibit | Abs 340nm | Spn DPM-DC inh | Fluor 339 460 | NADH enzymes | Spn PMK inh
CCCn1c(=NC(=O)c2ccncc2)c(C(=O)OCC)cc2c(=O)n3cccc(C)c3nc21 | 5.0 | 1.02 | i | 1.65 | 7.0% | 11.0
COCCCNC(=O)c1ccc2nc3ccccc3c(=O)n2c1 | 0.0 | 1.1 | nt | 4.9* | 11.0% | 21.0
CCOC(=O)c1ccccc1NC1c2ccccc2C(=O)N1C1CCN(C(=O)OCC)CC1 (stereo not given) | 5.0 | 0.99 | nt | 2.43* | 1.0% | 0.0
Cc1ccc(NS(=O)(=O)c2cccc(C(=O)Nc3cc(C)on3)c2)cc1 | 8.0 | 1.03 | i | 1.13 | 3.0% | 2.0
Cc1ccc(-c2nc3c(=O)n(C)c4ccccc4c3o2)cc1 | 3.0 | 1.03 | nt | 4.65* | 5.0% | 7.0
COc1ccc(OC)c(C2C3CN(C(C)C)CC=C3C(C#N)=C(N)C2(C#N)C#N)c1 (stereo not given) | 12.0 | 0.99 | i | 1.46 | 6.0% | 6.0
COc1ccc(OC)c(CN2CCN(c3ccccc3OC)CC2)c1 | 51.0* | 1.06 | i | 0.96 | 24.0% | 13.0
Cn1c(=O)c2c(ncn2CC(=O)Nc2cc(Cl)c(Cl)cc2Cl)n(C)c1=O | 9.0 | 0.98 | i | 1.09 | 12.0% | 16.0
CCOC(=O)C1CCCN(C(=O)c2cnn3c(C(F)F)cc(-c4ccc(C)cc4)nc23)C1 (stereo not given) | 6.0 | 1.09 | i | 2.31* | 8.0% | 4.0
CCOc1ccc(-c2cc(NC(=O)Cn3ncc4c3-c3ccccc3OC4)on2)cc1OCC | 5.0 | 1.02 | i | 1.08 | 4.0% | 7.0
O=C(CN1C(=O)C2CC=CCC2C1=O)NC1=NCCS1 (stereo not given) | 0.0 | 1.01 | i | 1.09 | 5.0% | 16.0
COc1cc(C2C(C#N)=C(C)NC3=C2C(=O)CC(C)(C)C3)cc(OC)c1O (stereo not given) | 1.0 | 1.14 | + | 1.14 | 12.0% | 0.0
CNC(=O)c1cc2c(=O)n3cc(C)ccc3nc2n(Cc2ccco2)c1=N | 3.0 | 1.01 | i | 2.04* | 4.0% | 3.0
CC1(C)CC(=O)C(C(C2=C(O)CC(C)(C)CC2=O)c2cccnc2)C(=O)C1 (stereo not given) | 7.0 | 1.04 | i | 1.08 | 7.0% | 13.0
COC(=O)c1ccc2c(c1)N(Cc1nc(-c3ccc(Cl)cc3)oc1C)C(=O)C1CCCN21 (stereo not given) | 0.0 | 1.02 | i | 3.74* | 11.0% | 14.0
CCCCOC(=O)CSC1=C(C#N)C(c2ccccc2OC)C(C#N)C(=O)N1 (stereo not given) | 78.0* | 0.99 | i | 1.08 | 27.0% | 3.0
CCOC(=O)c1cnc(SCC(=O)N2CCN(C(=O)c3ccco3)CC2)nc1N | 0.0 | 1.01 | i | 1.08 | 8.0% | 25.0*
O=C(c1ccco1)c1cn(CC(=O)N2CCCCC2)c2ccccc12 | 10.0 | 1.14 | i | 1.09 | 10.0% | 4.0
CCOC(=O)c1sc(=NC(=O)c2ccc(S(=O)(=O)N3CC(C)OC(C)C3)cc2)n(C)c1C (stereo not given) | 11.0 | 1.01 | i | 3.89* | 9.0% | 17.0
CCOC(=O)CSCc1nc(-c2ccc(Cl)cc2)oc1C | 3.0 | 1.03 | i | 1.07 | 1.0% | 0.0
CN1CCN(Cc2c(O)ccc3c(-c4ccccc4)cc(=O)oc23)CC1 | 3.0 | 1.07 | i | 1.36 | 2.0% | 4.0
CC(C(=O)NCC1CCCO1)N(C(=O)c1snc(C(N)=O)c1N)c1cccc(F)c1 (stereo not given) | 13.0 | 1.05 | i | 3.9* | 20.0% | 19.0
CCOc1nc(Nc2ccc(-c3nc4ccccc4o3)cc2)nc(N2CCOCC2)n1 | 0.0 | 1.12 | nt | 4.76* | 4.0% | 8.0
COc1ccc(N2CCN(Cc3cc(=O)oc4c3ccc3ccccc34)CC2)cc1 | 10.0 | 1.03 | i | 1.11 | 6.0% | 7.0
Cc1nc2ccccc2c(=O)n1N | 3.0 | 1.03 | i | 1.02 | 3.0% | 6.0
SMILES | MK inhibit | Abs 340nm | Spn DPM-DC inh | Fluor 339 460 | NADH enzymes | Spn PMK inh
Cc1cc2c(c(N)n1)c(=O)oc1ccccc12 | 5.0 | 1.07 | nt | 3.66* | 5.0% | 5.0
O=C(O)c1c(-c2ccccc2)c2oc3ccccc3c2[nH]c1=O | 17.0 | 1.12 | + | 3.58* | 21.0% | 12.0
Cc1nn(-c2ccccc2)c(C)c1C(=O)OCC(=O)c1c(N)n(CC(C)C)c(=O)n(C)c1=O | 0.0 | 0.99 | i | 1.08 | 2.0% | 9.0
O=C1c2ccccc2NC(c2cccc(F)c2)N1Cc1ccco1 (stereo not given) | 6.0 | 0.99 | nt | 3.04* | 5.0% | 4.0
c1ccc2c(NC3CCCC3)nnc(NC3CCCC3)c2c1 | 0.0 | 1.01 | i | 2.09* | 4.0% | 14.0
CCNc1oc(-c2cccc3ccccc23)nc1C#N | 8.0 | 1.06 | nt | 2.13* | 4.0% | 0.0
Cc1noc(/C=C/N(C)C)c1S(=O)(=O)N1CCc2ccccc21 | 7.0 | 1.08 | i | 0.97 | 3.0% | 4.0
CCCCc1c(O)nc(SCC(=O)NCCc2ccc(OC)c(OC)c2)[nH]c1=O | 6.0 | 0.98 | i | 1.03 | 6.0% | 11.0
CCCN1c2cccc3cccc(c23)S1(=O)=O | 12.0 | 1.05 | nt | 2.25* | 7.0% | 2.0
Cc1cc(-c2cccnc2)c(C#N)c(SCC#N)n1 | 1.0 | 1.04 | i | 1.07 | 2.0% | 3.0
CC(C)N(O)C(=O)NC(C)(C)C | 4.0 | 0.99 | i | 1.04 | 2.0% | 8.0
COCCn1c(-c2ccco2)nc2nc3ccccc3nc21 | 7.0 | 1.01 | nt | 3* | 4.0% | 7.0
CCN1C(=O)c2ccc(-c3nc4ccccc4c(=O)o3)cc2C1=O | 5.0 | 1.07 | nt | 2.17* | 5.0% | 5.0
O=C(O)COc1ccc2nsnc2c1Cl | 9.0 | 1.03 | nt | 3.73* | 10.0% | 10.0
CCCCCNC(=O)CCCCn1c(=O)[nH]c2cc(OCC)c(OCC)cc2c1=O | 9.0 | 1.04 | i | 2.13* | 5.0% | 6.0
Cc1cc(NCCCCO)n2c(nc3ccccc32)c1C#N | 6.0 | 1.05 | nt | 3.63* | 10.0% | 13.0
Cc1nnc(NC(=O)CCC(=O)N2CCN(CCc3ccccc3)CC2)s1 | 3.0 | 1.04 | i | 1.14 | 3.0% | 5.0
CCOc1cc2[nH]c(=O)n(CCCCC(=O)NC3CCCCC3)c(=O)c2cc1OCC | 3.0 | 1.06 | i | 2.45* | 5.0% | 2.0
O=C(Cn1c(C(=O)N2CCN(C3CCCC3)CC2)cc2sccc21)c1ccccc1 | 6.0 | 0.95 | i | 0.94 | 6.0% | 8.0
Cc1cccc(CN(C)CCc2ccccn2)c1 | 44.0* | 1.09 | i | 1.15 | 15.0% | 0.0
CCCOc1ccccc1-c1nc2c([nH]1)c(=O)[nH]c(=O)n2C | 2.0 | 1.13 | nt | 3.72* | 4.0% | 5.0
CCC(C)Sc1nnc(Cc2cc(=O)[nH]c(=O)[nH]2)n1-c1ccc(F)cc1 (stereo not given) | 6.0 | 1.06 | i | 1.08 | 4.0% | 7.0
CC(CCc1ccccc1)NC(=O)c1ccncc1 (stereo not given) | 0.0 | 1.05 | i | 1.07 | 3.0% | 10.0
Cc1cc(N2C(=O)CC(N3CCN(C(c4ccccc4)c4ccccc4)CC3)C2=O)no1 (stereo not given) | 14.0 | 1.04 | i | 1.15 | 6.0% | 4.0
